Assay results published in the supplement of paper PMC11732987, “Enantioselective OTUD7B fragment discovery through chemoproteomics screening and high-throughput optimisation” (Communications Chemistry, 2025).

What was measured:
Experiment in all cases: log2 ratio of Biotin-Ahx-Ub-VS probe labelling (fragment/DMSO); higher = less target engagement (more negative = stronger competition), active = hit call of the paper (q ≤ 0.05, log2 ratio ≤ -1)
Details in all cases: compound concentration: 200 uM; treatment time: 3 h
USP42 = target: T1, USP42 (UniProt Q9H9J4)
T1 sequence (whole entry): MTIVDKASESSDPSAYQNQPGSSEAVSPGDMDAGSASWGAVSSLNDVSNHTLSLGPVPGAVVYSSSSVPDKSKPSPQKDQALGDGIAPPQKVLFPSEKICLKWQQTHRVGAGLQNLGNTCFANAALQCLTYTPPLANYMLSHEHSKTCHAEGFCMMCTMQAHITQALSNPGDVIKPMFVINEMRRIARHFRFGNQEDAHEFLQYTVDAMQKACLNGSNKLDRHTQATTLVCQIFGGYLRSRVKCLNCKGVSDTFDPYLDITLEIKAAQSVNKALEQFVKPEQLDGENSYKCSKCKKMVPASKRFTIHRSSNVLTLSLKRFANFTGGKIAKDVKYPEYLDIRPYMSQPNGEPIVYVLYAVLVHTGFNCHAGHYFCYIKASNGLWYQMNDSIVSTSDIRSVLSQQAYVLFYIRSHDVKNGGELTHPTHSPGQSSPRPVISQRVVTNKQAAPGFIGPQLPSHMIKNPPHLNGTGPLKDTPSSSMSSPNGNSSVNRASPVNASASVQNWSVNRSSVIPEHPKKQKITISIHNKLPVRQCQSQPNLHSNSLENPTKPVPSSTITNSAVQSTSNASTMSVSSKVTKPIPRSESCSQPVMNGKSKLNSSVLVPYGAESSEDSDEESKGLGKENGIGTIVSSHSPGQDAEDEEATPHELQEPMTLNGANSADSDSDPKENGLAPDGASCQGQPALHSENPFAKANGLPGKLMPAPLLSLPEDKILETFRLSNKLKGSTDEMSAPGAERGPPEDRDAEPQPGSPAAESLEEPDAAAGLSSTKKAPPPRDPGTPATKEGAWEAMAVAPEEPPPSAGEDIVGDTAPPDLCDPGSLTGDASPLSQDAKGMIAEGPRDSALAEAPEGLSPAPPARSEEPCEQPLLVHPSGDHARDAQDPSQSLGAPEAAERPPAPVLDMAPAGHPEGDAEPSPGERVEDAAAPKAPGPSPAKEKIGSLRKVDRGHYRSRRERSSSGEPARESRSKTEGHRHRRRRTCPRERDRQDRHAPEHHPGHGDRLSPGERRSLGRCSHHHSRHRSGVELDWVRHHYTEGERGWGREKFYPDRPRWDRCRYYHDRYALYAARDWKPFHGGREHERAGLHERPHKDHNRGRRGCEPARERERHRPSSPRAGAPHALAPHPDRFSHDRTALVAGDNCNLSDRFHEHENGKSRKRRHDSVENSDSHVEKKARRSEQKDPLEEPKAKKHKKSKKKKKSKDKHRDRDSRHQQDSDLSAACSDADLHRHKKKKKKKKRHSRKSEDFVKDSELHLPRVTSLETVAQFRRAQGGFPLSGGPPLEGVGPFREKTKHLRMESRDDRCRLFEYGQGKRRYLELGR
Method in brief: (§1)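 In triplicate, 495 µg of HEK293T lysate per sample was incubated with fragment at 200 µM or vehicle for 3 h. Biotin-Ahx-Ub-VS was then added to 0.5 µM final for 1 h, and labelled DUBs were captured with NeutrAvidin, digested with LysC and trypsin, and measured by diaPASEF LC-MS/MS. Data are average log2 fragment/vehicle ratios by unpaired t-test from global-median-normalised Spectronaut label-free quantities, restricted to proteins with ≥2 unique peptides.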

USP46 = USP46 (UniProt P62068)
Method in brief: as §1

USP47 = target: T2, USP47 (UniProt Q96K76)
T2 sequence (whole entry): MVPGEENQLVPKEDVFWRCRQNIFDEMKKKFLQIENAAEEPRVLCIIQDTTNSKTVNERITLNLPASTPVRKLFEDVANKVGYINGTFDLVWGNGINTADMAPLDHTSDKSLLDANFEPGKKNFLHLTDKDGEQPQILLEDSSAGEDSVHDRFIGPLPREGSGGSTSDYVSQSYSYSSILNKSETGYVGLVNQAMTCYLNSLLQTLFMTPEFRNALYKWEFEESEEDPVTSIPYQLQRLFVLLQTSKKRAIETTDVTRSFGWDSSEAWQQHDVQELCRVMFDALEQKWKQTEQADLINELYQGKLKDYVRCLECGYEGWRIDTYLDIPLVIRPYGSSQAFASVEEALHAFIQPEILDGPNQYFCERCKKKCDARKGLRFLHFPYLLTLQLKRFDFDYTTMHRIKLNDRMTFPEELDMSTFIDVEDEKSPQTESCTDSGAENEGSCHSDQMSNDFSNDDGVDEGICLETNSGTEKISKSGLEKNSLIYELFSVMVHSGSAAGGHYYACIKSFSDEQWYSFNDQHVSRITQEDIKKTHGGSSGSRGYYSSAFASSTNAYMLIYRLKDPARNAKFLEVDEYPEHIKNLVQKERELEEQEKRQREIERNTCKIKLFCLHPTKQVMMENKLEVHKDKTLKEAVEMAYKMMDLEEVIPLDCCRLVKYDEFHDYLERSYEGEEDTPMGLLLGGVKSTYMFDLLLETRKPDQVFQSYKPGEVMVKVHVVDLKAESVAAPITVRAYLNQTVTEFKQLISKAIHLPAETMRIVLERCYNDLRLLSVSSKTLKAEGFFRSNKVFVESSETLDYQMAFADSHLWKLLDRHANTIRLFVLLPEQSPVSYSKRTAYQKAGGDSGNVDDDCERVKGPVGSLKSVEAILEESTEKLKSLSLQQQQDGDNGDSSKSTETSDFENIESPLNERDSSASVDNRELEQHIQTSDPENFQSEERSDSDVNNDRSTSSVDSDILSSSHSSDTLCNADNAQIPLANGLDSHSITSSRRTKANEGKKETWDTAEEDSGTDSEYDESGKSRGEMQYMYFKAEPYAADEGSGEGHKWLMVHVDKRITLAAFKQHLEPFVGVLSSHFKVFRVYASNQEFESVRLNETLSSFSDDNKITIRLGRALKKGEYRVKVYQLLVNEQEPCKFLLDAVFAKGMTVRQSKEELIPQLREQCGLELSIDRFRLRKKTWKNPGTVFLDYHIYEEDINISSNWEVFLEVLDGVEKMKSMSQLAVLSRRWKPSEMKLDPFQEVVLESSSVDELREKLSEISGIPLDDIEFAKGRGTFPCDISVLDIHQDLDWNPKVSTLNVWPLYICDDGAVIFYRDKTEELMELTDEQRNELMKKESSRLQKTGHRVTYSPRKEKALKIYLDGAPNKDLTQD
Method in brief: as §1

USP48 = target: T3, USP48 (UniProt Q86UV5)
T3 sequence (whole entry): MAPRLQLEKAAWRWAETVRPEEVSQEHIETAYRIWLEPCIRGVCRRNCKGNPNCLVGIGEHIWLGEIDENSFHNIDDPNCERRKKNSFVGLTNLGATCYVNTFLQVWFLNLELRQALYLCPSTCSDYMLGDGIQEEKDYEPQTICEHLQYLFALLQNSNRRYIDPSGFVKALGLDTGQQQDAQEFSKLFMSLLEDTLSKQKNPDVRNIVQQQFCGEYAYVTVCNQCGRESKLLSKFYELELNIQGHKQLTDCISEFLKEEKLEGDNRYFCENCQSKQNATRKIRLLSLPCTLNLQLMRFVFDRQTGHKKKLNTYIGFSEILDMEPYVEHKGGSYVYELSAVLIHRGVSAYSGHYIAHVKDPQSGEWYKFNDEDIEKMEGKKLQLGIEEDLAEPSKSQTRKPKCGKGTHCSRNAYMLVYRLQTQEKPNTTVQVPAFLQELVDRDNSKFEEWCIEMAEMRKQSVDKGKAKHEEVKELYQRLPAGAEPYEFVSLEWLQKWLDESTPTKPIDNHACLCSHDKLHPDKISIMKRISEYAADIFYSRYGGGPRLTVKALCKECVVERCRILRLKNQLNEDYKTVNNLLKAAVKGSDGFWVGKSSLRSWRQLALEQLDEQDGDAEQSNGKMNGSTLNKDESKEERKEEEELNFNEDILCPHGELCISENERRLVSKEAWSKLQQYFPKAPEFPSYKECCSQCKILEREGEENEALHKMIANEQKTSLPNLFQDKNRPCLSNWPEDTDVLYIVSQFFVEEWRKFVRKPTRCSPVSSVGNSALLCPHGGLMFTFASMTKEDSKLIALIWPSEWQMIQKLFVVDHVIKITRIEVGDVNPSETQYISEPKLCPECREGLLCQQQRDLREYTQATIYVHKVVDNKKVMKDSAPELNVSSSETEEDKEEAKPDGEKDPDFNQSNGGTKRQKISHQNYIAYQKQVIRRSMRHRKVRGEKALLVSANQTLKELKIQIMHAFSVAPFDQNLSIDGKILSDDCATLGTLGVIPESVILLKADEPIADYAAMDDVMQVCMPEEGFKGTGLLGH
Method in brief: as §1

USP5 = target: T4, USP5 (UniProt P45974)
T4 sequence (whole entry): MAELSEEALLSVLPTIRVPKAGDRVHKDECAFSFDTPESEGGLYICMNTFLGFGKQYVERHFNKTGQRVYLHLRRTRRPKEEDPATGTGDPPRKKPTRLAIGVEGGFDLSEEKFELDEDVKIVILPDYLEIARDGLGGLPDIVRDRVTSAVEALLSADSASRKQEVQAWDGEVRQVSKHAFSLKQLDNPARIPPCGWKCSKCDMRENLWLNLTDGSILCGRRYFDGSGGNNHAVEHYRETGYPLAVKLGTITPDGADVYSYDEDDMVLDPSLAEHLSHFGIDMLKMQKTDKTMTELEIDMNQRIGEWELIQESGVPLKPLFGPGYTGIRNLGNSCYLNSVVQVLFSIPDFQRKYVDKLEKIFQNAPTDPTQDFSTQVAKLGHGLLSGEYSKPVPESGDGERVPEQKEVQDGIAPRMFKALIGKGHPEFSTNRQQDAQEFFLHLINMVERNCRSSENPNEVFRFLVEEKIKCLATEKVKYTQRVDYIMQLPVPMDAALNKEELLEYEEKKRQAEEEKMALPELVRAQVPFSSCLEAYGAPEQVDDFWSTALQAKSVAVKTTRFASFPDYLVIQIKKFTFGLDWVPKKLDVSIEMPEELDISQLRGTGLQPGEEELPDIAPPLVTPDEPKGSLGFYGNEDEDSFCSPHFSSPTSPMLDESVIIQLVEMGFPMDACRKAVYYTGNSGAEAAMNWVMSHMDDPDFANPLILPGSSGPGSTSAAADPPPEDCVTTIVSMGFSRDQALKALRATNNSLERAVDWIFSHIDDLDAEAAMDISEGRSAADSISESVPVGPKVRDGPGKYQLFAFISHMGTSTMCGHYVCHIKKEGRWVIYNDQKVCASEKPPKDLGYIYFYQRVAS
Method in brief: as §1

USP54 = USP54 (UniProt Q70EL1)
Method in brief: as §1

USP7 = USP7 (UniProt Q93009)
Method in brief: as §1

USP8 = target: T5, USP8 (UniProt P40818)
T5 sequence (whole entry): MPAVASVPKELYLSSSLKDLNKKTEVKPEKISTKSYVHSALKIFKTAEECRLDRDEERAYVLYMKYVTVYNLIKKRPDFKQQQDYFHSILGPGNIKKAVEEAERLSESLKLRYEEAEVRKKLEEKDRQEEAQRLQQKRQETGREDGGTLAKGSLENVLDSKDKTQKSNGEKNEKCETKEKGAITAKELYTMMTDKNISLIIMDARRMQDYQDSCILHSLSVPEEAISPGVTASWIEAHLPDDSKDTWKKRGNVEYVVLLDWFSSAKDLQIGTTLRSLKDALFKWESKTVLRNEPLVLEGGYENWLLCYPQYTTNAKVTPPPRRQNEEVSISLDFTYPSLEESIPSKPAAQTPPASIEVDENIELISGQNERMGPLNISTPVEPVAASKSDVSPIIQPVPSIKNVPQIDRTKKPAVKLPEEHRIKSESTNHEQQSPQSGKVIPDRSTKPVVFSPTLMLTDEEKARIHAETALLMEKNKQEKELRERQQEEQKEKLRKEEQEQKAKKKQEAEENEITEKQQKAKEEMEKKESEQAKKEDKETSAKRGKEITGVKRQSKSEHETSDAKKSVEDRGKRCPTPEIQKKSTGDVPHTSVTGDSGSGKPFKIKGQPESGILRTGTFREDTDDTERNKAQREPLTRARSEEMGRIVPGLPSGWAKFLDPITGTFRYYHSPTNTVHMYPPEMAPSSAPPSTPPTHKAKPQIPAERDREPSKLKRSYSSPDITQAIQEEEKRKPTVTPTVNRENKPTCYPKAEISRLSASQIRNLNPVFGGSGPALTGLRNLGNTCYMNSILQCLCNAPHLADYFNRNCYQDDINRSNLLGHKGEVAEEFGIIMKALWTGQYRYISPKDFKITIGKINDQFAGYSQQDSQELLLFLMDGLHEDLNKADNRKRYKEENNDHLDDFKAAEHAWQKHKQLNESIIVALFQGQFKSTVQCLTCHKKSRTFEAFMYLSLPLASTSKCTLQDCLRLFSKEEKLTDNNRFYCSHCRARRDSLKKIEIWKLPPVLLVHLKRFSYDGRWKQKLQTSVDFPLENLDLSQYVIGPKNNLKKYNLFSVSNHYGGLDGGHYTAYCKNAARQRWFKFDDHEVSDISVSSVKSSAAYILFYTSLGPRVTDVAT
Method in brief: as §1

USP9X = USP9X (UniProt Q93008)
Method in brief: as §1

UniProt O00487 = target: UniProt O00487
Method in brief: as §1

Measured: log2 ratio of Biotin-Ahx-Ub-VS probe labelling

UniProt O00487, sequence (O00487 whole entry): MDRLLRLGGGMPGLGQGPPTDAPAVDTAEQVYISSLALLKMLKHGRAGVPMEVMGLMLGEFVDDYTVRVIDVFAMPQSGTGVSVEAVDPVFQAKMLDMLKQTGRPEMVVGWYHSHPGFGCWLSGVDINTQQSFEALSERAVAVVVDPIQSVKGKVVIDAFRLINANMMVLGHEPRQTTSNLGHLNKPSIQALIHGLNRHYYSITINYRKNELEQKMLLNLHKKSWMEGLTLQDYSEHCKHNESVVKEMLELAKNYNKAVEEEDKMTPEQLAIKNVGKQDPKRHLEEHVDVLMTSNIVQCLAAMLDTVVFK
USP9X, sequence (Q93008 whole entry): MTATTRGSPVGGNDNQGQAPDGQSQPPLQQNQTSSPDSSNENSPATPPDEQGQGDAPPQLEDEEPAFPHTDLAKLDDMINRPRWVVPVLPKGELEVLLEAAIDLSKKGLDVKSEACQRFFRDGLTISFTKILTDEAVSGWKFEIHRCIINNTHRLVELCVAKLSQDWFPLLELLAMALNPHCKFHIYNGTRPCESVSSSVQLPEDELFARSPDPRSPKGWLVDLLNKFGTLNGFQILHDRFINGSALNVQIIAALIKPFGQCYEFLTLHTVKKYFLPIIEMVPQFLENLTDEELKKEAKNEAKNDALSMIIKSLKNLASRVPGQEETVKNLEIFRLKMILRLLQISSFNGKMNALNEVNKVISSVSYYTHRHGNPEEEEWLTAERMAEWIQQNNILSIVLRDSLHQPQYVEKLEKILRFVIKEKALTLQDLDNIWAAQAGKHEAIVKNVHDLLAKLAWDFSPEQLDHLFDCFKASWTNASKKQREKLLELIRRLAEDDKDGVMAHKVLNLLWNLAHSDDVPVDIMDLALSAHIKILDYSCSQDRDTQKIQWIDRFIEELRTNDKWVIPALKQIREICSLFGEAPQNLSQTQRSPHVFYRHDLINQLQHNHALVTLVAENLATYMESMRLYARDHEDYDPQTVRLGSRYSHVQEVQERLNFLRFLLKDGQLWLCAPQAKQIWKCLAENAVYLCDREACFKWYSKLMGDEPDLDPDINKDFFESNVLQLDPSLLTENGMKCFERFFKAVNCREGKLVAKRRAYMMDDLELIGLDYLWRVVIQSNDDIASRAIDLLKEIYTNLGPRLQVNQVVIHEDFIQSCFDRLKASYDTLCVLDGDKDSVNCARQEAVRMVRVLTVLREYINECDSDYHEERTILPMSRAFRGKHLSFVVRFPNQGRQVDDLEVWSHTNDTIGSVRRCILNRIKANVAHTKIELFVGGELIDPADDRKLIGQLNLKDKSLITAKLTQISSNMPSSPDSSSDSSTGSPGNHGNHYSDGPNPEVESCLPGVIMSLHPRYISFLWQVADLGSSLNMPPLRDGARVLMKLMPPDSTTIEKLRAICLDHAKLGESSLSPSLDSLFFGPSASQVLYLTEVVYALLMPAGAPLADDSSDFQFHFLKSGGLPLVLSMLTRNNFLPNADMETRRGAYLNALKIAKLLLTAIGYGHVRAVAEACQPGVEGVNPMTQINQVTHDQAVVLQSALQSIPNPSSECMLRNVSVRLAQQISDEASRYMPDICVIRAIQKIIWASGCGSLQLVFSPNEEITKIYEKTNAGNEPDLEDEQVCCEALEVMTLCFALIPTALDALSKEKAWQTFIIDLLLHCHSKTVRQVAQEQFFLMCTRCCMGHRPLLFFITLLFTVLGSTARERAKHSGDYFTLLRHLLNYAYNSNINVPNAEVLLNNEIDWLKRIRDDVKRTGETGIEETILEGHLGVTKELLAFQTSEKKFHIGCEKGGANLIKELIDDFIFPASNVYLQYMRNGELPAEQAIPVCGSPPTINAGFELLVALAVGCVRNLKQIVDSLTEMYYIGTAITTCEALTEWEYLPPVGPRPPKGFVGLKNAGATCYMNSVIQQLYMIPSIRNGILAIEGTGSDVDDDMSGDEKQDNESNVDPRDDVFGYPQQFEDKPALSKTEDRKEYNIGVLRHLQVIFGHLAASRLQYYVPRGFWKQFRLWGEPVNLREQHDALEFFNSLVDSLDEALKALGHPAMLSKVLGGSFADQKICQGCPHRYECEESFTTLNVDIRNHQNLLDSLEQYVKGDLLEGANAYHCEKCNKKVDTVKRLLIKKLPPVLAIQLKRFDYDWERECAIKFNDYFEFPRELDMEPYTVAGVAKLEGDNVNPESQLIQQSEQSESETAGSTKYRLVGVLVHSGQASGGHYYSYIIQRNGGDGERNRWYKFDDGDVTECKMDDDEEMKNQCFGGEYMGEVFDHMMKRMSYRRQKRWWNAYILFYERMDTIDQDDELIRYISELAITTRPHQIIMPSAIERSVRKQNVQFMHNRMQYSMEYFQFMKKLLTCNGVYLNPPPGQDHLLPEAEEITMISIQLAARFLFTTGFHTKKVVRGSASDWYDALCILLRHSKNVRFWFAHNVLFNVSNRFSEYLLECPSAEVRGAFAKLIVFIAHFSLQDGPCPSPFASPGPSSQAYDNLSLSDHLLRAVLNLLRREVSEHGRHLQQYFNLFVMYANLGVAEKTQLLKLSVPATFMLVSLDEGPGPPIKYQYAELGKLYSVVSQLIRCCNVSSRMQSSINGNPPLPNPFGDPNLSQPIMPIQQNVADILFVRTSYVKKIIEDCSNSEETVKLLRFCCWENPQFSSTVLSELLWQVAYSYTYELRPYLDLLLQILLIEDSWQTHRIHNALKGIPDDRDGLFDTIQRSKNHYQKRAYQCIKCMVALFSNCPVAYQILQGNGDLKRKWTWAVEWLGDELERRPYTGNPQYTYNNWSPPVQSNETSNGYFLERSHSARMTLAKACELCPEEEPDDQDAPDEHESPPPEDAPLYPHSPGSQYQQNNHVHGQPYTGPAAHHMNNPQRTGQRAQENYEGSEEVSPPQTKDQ
USP54, sequence (Q70EL1 whole entry): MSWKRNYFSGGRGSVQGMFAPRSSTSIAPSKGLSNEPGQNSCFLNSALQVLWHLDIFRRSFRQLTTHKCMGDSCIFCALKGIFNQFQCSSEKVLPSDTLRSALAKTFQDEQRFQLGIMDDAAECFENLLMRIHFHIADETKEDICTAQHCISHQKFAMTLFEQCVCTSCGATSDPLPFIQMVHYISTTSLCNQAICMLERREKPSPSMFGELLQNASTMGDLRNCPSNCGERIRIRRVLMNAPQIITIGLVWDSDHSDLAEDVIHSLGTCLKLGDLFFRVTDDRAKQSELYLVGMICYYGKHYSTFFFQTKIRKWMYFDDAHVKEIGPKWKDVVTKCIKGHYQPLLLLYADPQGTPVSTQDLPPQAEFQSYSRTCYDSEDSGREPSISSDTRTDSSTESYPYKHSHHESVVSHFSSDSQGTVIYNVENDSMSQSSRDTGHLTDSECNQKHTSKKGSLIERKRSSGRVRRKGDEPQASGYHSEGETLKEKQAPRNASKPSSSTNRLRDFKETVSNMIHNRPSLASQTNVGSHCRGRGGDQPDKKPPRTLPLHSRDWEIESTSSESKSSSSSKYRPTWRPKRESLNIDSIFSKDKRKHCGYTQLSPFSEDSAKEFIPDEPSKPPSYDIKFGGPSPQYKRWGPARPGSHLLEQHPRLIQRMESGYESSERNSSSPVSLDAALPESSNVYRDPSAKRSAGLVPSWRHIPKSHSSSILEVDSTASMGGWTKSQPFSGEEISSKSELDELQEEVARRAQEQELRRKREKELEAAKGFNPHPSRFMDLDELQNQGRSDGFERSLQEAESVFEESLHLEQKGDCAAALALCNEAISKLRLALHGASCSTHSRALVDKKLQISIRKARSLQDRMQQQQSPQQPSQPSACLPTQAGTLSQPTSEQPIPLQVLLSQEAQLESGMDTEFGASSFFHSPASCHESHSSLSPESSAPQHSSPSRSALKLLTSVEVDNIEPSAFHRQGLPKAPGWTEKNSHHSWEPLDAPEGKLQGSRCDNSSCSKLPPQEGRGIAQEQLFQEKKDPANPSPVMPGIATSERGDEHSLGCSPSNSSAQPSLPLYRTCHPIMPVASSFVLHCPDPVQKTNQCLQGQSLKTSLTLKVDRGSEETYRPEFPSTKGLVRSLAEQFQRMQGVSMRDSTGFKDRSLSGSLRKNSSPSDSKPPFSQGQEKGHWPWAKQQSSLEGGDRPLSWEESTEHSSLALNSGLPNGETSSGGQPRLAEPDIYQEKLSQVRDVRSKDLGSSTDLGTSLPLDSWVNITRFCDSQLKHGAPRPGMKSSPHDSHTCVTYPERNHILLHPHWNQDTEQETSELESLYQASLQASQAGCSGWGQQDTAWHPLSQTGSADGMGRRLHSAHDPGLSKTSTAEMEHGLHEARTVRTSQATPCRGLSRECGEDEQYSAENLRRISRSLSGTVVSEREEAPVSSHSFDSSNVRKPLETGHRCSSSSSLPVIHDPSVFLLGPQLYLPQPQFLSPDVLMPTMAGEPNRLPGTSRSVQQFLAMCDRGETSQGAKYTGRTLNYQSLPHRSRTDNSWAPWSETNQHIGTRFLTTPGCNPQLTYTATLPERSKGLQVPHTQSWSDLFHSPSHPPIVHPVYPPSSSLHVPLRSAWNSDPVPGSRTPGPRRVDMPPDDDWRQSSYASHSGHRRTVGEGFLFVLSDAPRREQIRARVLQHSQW
USP46, sequence (P62068 whole entry): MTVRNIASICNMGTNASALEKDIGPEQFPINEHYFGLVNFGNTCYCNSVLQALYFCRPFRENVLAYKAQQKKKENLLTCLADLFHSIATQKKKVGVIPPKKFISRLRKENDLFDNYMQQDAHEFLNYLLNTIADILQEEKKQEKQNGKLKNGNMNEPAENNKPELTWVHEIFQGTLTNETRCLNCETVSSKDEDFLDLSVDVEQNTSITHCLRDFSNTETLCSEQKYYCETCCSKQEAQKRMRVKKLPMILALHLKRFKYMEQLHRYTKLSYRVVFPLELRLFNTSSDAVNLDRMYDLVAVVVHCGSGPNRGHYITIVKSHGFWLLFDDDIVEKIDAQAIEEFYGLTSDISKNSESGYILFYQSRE

Cc1ccc(N(C(=O)CCl)C2C=CS(=O)(=O)C2)cc1 (stereo not given)
inactive: USP42 0.262 | USP46 -0.055 | USP48 -0.839 | USP5 0.431 | USP54 -0.495 | USP8 0.108 | USP9X 0.0636 | UniProt O00487 0.0368
active: USP47 -1.11 | USP7 -1.19
